The list is not random: actives were taken first. Their share in the collection is about 17%.
TGFb SMAD3 inh – qHTS for Inhibitors of TGF-b; 410,000 tested, 1.2% active; HepG2 CAGA-GFP TGF-b/SMAD3 reporter, GFP fluorescence, 18 h; TGF-beta stimulated, 500 pg/mL final; AID 588855, 2011; Potency, µM (doses to about 46.1 µM), inactives show top-dose activity, negative = inhibition, usual class: inhibitors; further: on the % scale 0 is the no-effect control and ±100 the full control effect; nearly all actives have a fitted effect of over 65% in size
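First, reporter cells (HEPG2 CAGA-GFP) rested 2 h at 37 degrees C. Next, compounds were pinned in and TGF-beta added to 500 pg/mL final. After 18 h, GFP was imaged per cell and summed per well.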
ATXN2 expr inh – Primary qHTS for Inhibitors of ATXN expression; HEK-293 ATXN2-luciferase reporter, luminescence, 24 h; AID 1745845, 2022; Potency, µM (highest dose often 57 µM), without a hit: at the top dose activity change, negative = inhibition, usual class: inhibitors; 360,000 tested, 0.72% active; further: on the % scale 0 is the no-effect control and ±100 the full control effect; nearly all actives have a fitted effect of over 55% in size
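qHTS (up to 57 uM final) was run with 24 h compound exposure of reporter cells at 37 °C. Each well was multiplexed: SteadyGlo luminescence measured ATXN2-luciferase expression after a fluorogenic Gly-Phe-AFC viability readout (25 uM final).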
HepG2 viability – qHTS for Inhibitors of TGF-b: Cytotox Counterscreen | 410,000 tested, 0.76% active | HepG2 CAGA-GFP viability, ATP luminescence, 18 h | Potency, µM (highest dose often 46.1 µM), for inactives: top-dose activity change, negative = cytotoxicity, most hits filed as cytotoxic
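CellTiter-Glo luminescence gave cytotoxicity after 18 hours at 37 degrees C. The cells were HepG2 CAGA-GFP in 1% FBS DMEM, stimulated with 500 pg/mL TGF-beta after compound addition. %Activity was normalised to no-cell wells (complete cell-killing) and DMSO (no toxicity), and curves were fitted and classified.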
TDP1 cell noCPT – qHTS for Inhibitors of human tyrosyl-DNA phosphodiesterase 1 (TDP1): qHTS in cells in absence of CPT; DT40 Tdp1-/- hTDP1 cells, no CPT, ATP luminescence, 48 h; Potency, µM (top dose mostly 46.2 µM), for inactives: at the top dose activity change, negative = growth inhibition, usual class: inhibitors; 420,000 tested, 15% active; AID 686978, 2013; further: on the % scale 0 is the no-effect control and ±100 the full control effect; nearly all actives have a fitted effect of over 55% in size
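DT40 Tdp1-/-;hTDP1 cells, no CPT (DMSO vehicle only), 400 cells/well; compounds pin-transferred; ≥48 hr, 37 °C; CellTiter-Glo 30 min RT dark, luminescence read.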
S2 tox – Viability Counterscreen for Primary qHTS for Inhibitors of ATXN expression | S2 cells (HEK-293 line with an ATXN2-luciferase reporter) viability, CellTiter-Fluor protease fluorescence, 24 h | Potency, µM (highest dose often 56.7 µM), actives largely listed as cytotoxic | 400,000 tested, 0.49% active | AID 651635, 2014; further: nearly all actives have a fitted effect of over 40% in size
DT40 TDP1 CPT – qHTS for Inhibitors of human tyrosyl-DNA phosphodiesterase 1 (TDP1): qHTS in cells in presence of CPT; 420,000 tested, 12% active; AID 686979, 2013; Potency, µM (top dose mostly 46.2 µM), without a hit: at the highest dose activity change, negative = growth inhibition, hits mostly inhibitors; chicken DT40 Tdp1-/-;hTDP1 cells + 20 nM CPT, ATP luminescence, 48 h; further: on the % scale 0 is the no-effect control and ±100 the full control effect; nearly all actives have a fitted effect of over 55% in size
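Chicken DT40 Tdp1-/- cells complemented with human TDP1, 400 cells/well, exposed to compounds plus 20 nM camptothecin for at least 48 h at 37 C; viability read as ATP content by CellTiter-Glo luminescence.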
Numbers without * were called inactive; i = inactive; ? = inconclusive; nt = not tested or not shown; ! = not active in a repeat; [ ] = dose if it differs, or a comment. The call rests on the fitted dose curve; in most records, active means well fitted curve in the direction sought with a large enough effect; inconclusive means small, poorly fitted or top-dose-only effect, or another doubt; inactive means no such curve, though single readings can be large; an effect the other way counts as inactive or inconclusive. Potency means the concentration at half of the fitted maximal effect.

SMILES	TGFb SMAD3 inh	ATXN2 expr inh	HepG2 viability	TDP1 cell noCPT	S2 tox	DT40 TDP1 CPT
C[C@]12CC[C@@H]3c4ccc(O)cc4CC[C@H]3[C@@H]1CC[C@@H]2O	-7.5%	4.9%	-0.5%	23.1µM*	i	?
CCN(Cc1ccc(OC)c(F)c1)C(C)C(=O)Nc1ccc(S(=O)(=O)N2CCCC2)cc1 (stereo unspecified)	-3.4%	-6.7%	-4.2%	20.6µM*	i	?
O=C(C1=C(O)C(=O)N(Cc2ccco2)C1c1cccnc1)c1cc2ccccc2o1 (stereo unspecified)	26.2%	0.4%	4.0%	?	i	?
Cc1ccnc(NC(=O)CCC2CCCCC2)c1	-11.9%	61.9%	-1.1%	-20.6%	i	-28.1%
O=C(N=Nc1c(O)[nH]c2ccccc12)Nc1ccccc1	-12.6%	50.6%	-22.9%	?	i	18.4µM*
CCOC(=O)C1=C(COC(=O)/C=C/c2cccc(Cl)c2)NC(=O)NC1C (stereo unspecified)	-29.5%	15.0%	-1.7%	-3.1%	i	1.3%
COc1cc(C)ccc1OCCSc1nc2ccc(NC(=O)c3ccco3)cc2s1	-15.5%	-38.3%	-25.5%	10.3µM*	?	23.1µM*
COc1ccc(C)cc1-n1c(SCC(=O)Nc2cccc(C(=O)O)c2)nc2ccccc2c1=O	0.5%	-8.1%	-1.1%	0.3%	i	4.1%
CC1(C(=O)Nc2cccnc2)Cc2c(-c3ccc4c(c3)OCO4)ccnc2O1 (stereo unspecified)	-3.2%	-19.8%	-26.6%	?	i	-76.2%
c1ccc(SCc2cn(C[C@H]3CC[C@@H]([C@@H]4CC[C@H](Cn5cc(CSc6ccccc6)nn5)O4)O3)nn2)cc1	?	?	-16.7%	16.4µM*	?	?
C/C(=N\Nc1cc(C)nc(NCc2ccccc2)n1)c1cccc([N+](=O)[O-])c1	-15.3%	-13.0%	-10.7%	2.91µM*	?	8.2µM*
CCCn1c(=O)c2sccc2n2c(CCCC(=O)NC3CCN(Cc4ccccc4)CC3)nnc12	-15.9%	nt	-15.8%	-21.1%	?	-21.3%
CCC(Sc1nc2n[nH]c(C)c2c(=N)n1-c1cccc(Cl)c1)C(=O)NCCOC (stereo unspecified)	3.9%	-7.7%	-23.7%	13µM*	i	23.1µM*
Cc1ccc(-n2nnnc2-c2ccccc2Br)cc1	-3.5%	-14.7%	-12.2%	-24.2%	i	-11.7%
O=C(CC1SC(=O)N(c2ccccc2)C1=O)Nc1ccc(Cl)cc1 (stereo unspecified)	-4.1%	-31.3%	3.6%	20.6µM*	i	7.31µM*
C/C(=N/Nc1nc(-c2ccccc2F)nc2ccccc12)c1ccccc1O	12.6µM*	nt	-102.1%	9.2µM*	i	7.31µM*
Cc1ccc(S(=O)(=O)N(CC(=O)Nc2ccc3c(c2)OCO3)c2ccc(C)c(Cl)c2)cc1	?	-0.8%	-30.6%	?	i	16.4µM*
COCCN(CCOC)c1ncc(Cl)c(C(=O)c2c(C)cc3ccccn23)n1	-18.0%	-3.2%	-13.2%	20.6µM*	i	?
CC(C)c1cc(C(=O)NCc2ccccc2)no1	1.9%	43.4%	-1.2%	12.0%	i	-5.4%
CCOC(=O)C1(CCCc2ccccc2)CCN(C2CCSCC2)CC1	-11.5%	nt	-32.9%	13µM*	?	16.4µM*
CCOC(=O)c1c(NC(=O)c2cc3nc(-c4ccc(Br)cc4)cc(C(F)(F)F)n3n2)sc(C(C)=O)c1C	5.9%	nt	-2.8%	3.3%	nt	20.8%
COc1ccc(NC(=O)Nc2nnc(N3CCCCCC3)s2)c(OC)c1	-12.5%	-29.9%	2.5%	18.4µM*	i	?
O=C(NCC1CCCO1)c1ccc(CNS(=O)(=O)c2ccc(F)c(Cl)c2)cc1 (stereo unspecified)	1.1%	-17.9%	-6.9%	-20.5%	i	-19.6%
CC(C)NC(=O)c1ccc(Cn2c(=O)c3cccn3c3cccnc32)cc1	-19.0%	nt	-3.6%	?	nt	3.8%
CCOc1ccccc1N(CC(=O)NCCSCc1ccco1)S(=O)(=O)c1ccccc1	-17.5%	-3.8%	-14.1%	?	i	?
SMILES	TGFb SMAD3 inh	ATXN2 expr inh	HepG2 viability	TDP1 cell noCPT	S2 tox	DT40 TDP1 CPT
COc1ccc(N2CCN(C(=O)C(=O)c3cc(OC)c4ccccc4c3)CC2)cc1	nt	nt	nt	20.6µM*	nt	23.1µM*
CCn1ncc(C2=NOC(C(=O)NCc3ccc(Cl)cc3)C2)c1C (stereo unspecified)	-15.3%	-19.7%	-3.6%	5.8µM*	?	5.8µM*
Cc1ccc2oc(C(=O)NCc3ncc(C)[nH]3)c(C)c2c1	0.0%	4.3%	-16.2%	?	i	5.17µM*
Cc1c(C(=O)N2CCCC2)oc2c1-c1nn(CC(=O)NCc3cccc(F)c3)cc1CC2	?	nt	-26.0%	?	nt	?
CCNc1nc(-c2sc(NC(=O)C(C)(C)C)nc2C)c(-n2cc(-c3ccccc3)nn2)s1	nt	14.1µM*	nt	7.31µM*	nt	10.3µM*
Cc1ccn2c(Nc3ccccc3C)c(-c3ccccn3)nc2c1	12.6µM*	3.98µM*	15.8µM*!	2.91µM*	nt	16.4µM*
Cc1ccccc1NC(=O)C1CCN(S(=O)(=O)c2ccc3c(c2)NC(=O)C(C)S3)CC1 (stereo unspecified)	?	-2.6%	4.0%	-9.1%	i	-27.0%
c1cncc(-c2ccc3ncnc(NC4CCNCC4)c3c2)c1	nt	nt	nt	19.9%	nt	5.7%
Cn1c(=O)n(C)c2cc(N3CCOCC3)c(NC(=O)c3ccc(F)cc3)cc21	0.3%	6.7%	-15.2%	-0.8%	i	-27.8%
O=S1(=O)C=C(SCc2ccc(Cl)c(Cl)c2)Nc2ccccc21	?	-20.4%	-1.8%	?	i	23.1µM*
CNC(=S)N/N=C(\C)c1ccc(Cl)c(Cl)c1	-14.1%	-8.0%	-0.9%	5.17µM*	i	4.11µM*
Cc1ccc(NC(=O)C(C)OC(=O)c2cc(=O)[nH]c3ccccc23)cc1S(=O)(=O)N1CCOCC1 (stereo unspecified)	6.4%	1.3%	-0.6%	8.0%	i	1.8%
COc1ccc(NC(=O)c2ccc3c(SCC(=O)O)c4c(nc3c2)CCC4)c(OC)c1	-9.6%	2.8%	4.4%	-0.9%	i	0.2%
Fc1ccc(-c2nc3ccc(Cl)cn3c2Cc2cccc(F)c2)cc1	?	2.3%	-29.1%	23.1µM*	?	?
Cc1oc(-c2cccc(Cl)c2)nc1CN1CCCC(C(=O)NCCc2ccc(Cl)cc2)C1 (stereo unspecified)	-39.5%	-8.7%	-26.6%	?	i	?
CC(=O)Nc1sc(C)c(C)c1C(=O)OCC(=O)Nc1cc(S(=O)(=O)N2CCCCC2)ccc1Cl	?	-5.7%	-24.2%	-0.1%	i	-10.0%
